Consider 15 sequences from publication PMC4081100, “A DNA-binding-site landscape and regulatory network analysis for NAC transcription factors in Arabidopsis thaliana”.

Test in all cases: universal protein binding microarray (PBM); transcription factors of Arabidopsis thaliana; high values mean tight binding
One experiment addresses GST-NTL6(1-168) (Arabidopsis thaliana, UniProt Q9SCK6 1-168). The note with it: protein: recombinant; tags: GST; chain copies: 2; dsDNA, one strand shown. In a few lines: (§1)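 Each value is a normalised enrichment score (E-score) describing binding. The GST-tagged proteins, NAC-domain, full-length or DNA-binding-domain, were induced in cells (zinc-finger proteins with zinc acetate added) and purified on glutathione–Sepharose 4B. They were applied at 200 to 500 nM final, in duplicate, to double-stranded custom all-10-mer Agilent 4 × 180K arrays, and gapped and ungapped 8-mers were scored.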

Another experiment has as its target T1, GST-ANAC055(1-171) (Arabidopsis thaliana, UniProt Q9LDY8 1-171).
T1 sequence: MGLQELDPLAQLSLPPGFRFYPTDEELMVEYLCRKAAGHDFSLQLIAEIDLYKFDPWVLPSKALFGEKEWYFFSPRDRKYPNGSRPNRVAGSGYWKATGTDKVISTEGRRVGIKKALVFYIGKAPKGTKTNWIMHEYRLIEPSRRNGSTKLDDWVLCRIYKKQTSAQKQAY
The note with it: protein: recombinant; tags: GST; chain copies: 2; dsDNA, one strand shown. Summed up:
as §1

Experiment [1] concerns the target T2, GST-ANAC092(1-285) full length (Arabidopsis thaliana, UniProt Q9FKA0 1-285).
T2 sequence: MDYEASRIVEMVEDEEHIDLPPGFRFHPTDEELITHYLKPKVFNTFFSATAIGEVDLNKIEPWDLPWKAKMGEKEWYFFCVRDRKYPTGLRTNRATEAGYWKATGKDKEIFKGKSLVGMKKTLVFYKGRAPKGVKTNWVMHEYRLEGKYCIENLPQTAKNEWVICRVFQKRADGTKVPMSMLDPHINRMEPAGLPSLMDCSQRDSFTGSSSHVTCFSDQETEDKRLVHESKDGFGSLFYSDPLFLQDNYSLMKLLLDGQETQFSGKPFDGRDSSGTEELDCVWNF
The following applies: protein: recombinant; tags: GST; chain copies: 2; dsDNA, one strand shown. Summed up:
as §1

The target in a further experiment is T3, GST-NAP(1-166) (Arabidopsis thaliana, UniProt O49255 1-166).
T3 sequence: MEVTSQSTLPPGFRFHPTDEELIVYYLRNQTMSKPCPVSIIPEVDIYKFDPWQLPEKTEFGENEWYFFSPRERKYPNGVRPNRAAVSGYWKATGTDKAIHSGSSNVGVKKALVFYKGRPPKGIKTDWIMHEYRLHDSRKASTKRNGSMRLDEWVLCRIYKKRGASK
The following applies: protein: recombinant; tags: GST; chain copies: 2; dsDNA, one strand shown. In a few lines:
as §1

The target in another experiment is T4, GST-NST2(1-184) (Arabidopsis thaliana, UniProt Q9M274 1-184).
T4 sequence: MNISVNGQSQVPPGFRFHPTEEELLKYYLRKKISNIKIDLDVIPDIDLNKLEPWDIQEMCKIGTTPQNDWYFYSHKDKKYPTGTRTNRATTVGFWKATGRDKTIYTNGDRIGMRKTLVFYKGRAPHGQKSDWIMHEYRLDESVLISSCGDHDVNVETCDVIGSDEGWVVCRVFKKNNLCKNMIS
The note with it: protein: recombinant; tags: GST; chain copies: 2; dsDNA, one strand shown. Summed up:
as §1

A further experiment addresses T5, GST-NTL8 NAC domain (Arabidopsis thaliana, UniProt Q9XIN7 14-156).
T5 sequence: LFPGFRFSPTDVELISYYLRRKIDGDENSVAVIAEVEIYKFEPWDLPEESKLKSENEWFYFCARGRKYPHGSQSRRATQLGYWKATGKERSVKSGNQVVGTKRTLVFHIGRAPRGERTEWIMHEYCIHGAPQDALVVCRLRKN
The note with it: protein: recombinant; tags: GST; chain copies: 2; dsDNA, one strand shown. In a few lines:
as §1

For the next experiment, the target named is T6, GST-SND1(1-203) (Arabidopsis thaliana, UniProt Q9LPI7 1-203).
T6 sequence: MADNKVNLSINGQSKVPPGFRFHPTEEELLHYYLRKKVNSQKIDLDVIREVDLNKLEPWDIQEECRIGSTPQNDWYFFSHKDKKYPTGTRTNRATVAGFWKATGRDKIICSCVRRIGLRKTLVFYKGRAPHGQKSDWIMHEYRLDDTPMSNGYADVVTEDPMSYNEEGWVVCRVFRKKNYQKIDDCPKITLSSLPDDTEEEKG
The following applies: protein: recombinant; tags: GST; chain copies: 2; dsDNA, one strand shown. Summed up: as §1

The target in a further experiment is T7, GST-ANAC092(1-176) (Arabidopsis thaliana, UniProt Q9FKA0 1-176).
T7 sequence: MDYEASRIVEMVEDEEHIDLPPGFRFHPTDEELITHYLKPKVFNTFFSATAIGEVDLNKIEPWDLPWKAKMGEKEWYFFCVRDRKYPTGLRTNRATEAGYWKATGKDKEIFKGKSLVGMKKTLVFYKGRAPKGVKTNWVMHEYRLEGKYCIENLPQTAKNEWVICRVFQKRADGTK
The following applies: protein: recombinant; tags: GST; chain copies: 2; dsDNA, one strand shown. Summed up:
as §1

The target of the next experiment is T8, GST-ANAC019 NAC domain (Arabidopsis thaliana, UniProt Q9C932 14-162).
T8 sequence: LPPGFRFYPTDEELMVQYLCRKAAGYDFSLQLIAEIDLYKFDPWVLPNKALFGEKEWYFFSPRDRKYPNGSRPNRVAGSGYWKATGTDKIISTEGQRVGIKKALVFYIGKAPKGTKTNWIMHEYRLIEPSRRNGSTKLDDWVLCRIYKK
The note with it: protein: recombinant; tags: GST; chain copies: 2; dsDNA, one strand shown. In a few lines: as §1

The next experiment addresses T9, GST-ATAF1 NAC domain (Arabidopsis thaliana, UniProt Q39013 7-158).
T9 sequence: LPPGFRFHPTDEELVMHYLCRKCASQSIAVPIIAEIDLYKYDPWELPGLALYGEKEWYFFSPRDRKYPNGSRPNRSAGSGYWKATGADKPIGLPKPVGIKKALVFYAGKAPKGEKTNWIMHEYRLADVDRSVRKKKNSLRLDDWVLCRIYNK
The note with it: protein: recombinant; tags: GST; chain copies: 2; dsDNA, one strand shown. Summed up: as §1

Another experiment has as its target T10, GST-VND3 NAC domain (Arabidopsis thaliana, UniProt Q9FH59 12-162).
T10 sequence: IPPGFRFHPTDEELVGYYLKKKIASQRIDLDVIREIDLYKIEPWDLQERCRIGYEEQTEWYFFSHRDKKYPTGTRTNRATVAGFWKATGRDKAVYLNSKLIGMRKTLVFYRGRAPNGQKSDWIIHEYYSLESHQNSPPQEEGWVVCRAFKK
The following applies: protein: recombinant; tags: GST; chain copies: 2; dsDNA, one strand shown. Summed up:
as §1

The target in a further experiment is T11, GST-VND7 NAC domain (Arabidopsis thaliana, UniProt Q9C8W9 9-158).
T11 sequence: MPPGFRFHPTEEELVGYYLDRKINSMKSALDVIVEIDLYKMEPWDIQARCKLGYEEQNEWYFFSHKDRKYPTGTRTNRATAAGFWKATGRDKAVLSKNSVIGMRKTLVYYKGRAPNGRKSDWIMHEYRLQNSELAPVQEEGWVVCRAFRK
The note with it: protein: recombinant; tags: GST; chain copies: 2; dsDNA, one strand shown. In a few lines: as §1

The next experiment concerns the target GST-WRKY1(266-371) (Arabidopsis thaliana, UniProt Q9SI37 266-371). The note with it: protein: recombinant; tags: GST; dsDNA, one strand shown. Summed up:
as §1

GST-NTL6(1-168), sequence (Q9SCK6 1-168): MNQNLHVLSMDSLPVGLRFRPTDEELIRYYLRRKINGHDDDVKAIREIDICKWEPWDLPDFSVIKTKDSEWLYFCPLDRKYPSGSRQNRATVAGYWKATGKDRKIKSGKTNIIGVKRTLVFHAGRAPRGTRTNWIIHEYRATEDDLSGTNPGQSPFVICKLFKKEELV
GST-WRKY1(266-371), sequence (Q9SI37 266-371): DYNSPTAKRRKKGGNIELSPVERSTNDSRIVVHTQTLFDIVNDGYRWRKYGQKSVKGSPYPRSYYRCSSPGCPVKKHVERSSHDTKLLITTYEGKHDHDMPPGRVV

As for AAAGGTAA, the binding signal was 0.262 E-score in the experiment with GST-NTL6(1-168); 0.192 E-score in the experiment with GST-ANAC055(1-171); 0.0772 E-score in [1]; 0.0527 E-score in the experiment with GST-NAP(1-166); 0.199 E-score in the experiment with GST-NST2(1-184); 0.402 E-score in the experiment with GST-NTL8 NAC domain. For the same sequence, the binding signal with GST-SND1(1-203) came out at 0.124 E-score.
ACACGACT: the binding signal with GST-ANAC092(1-176) is 0.104 E-score; with GST-ANAC019 NAC domain it was 0.411 E-score; in the experiment with GST-ANAC055(1-171) it was 0.364 E-score; in the experiment with GST-ATAF1 NAC domain, 0.336 E-score; in [1], 0.171 E-score; with GST-NAP(1-166) it was 0.179 E-score. Besides, the binding signal in the experiment with GST-NST2(1-184) was 0.19 E-score; with GST-VND3 NAC domain, 0.309 E-score; with GST-VND7 NAC domain it was 0.265 E-score; with GST-WRKY1(266-371), 0.312 E-score.
On to ACCTTACC, for which the binding signal came to 0.306 E-score with GST-NTL6(1-168); 0.0631 E-score with GST-ATAF1 NAC domain; 0.111 E-score in experiment [1]; 0.417 E-score with GST-NTL8 NAC domain; 0.152 E-score in the experiment with GST-SND1(1-203).
Regarding GGGGGTAA, the binding signal turned out to be 0.147 E-score with GST-NTL6(1-168), 0.166 E-score in [1], 0.403 E-score with GST-NTL8 NAC domain and 0.229 E-score with GST-SND1(1-203).
With ACTCAACC, the binding signal with GST-ANAC092(1-176) was found to be 0.366 E-score; with GST-ANAC055(1-171), 0.0786 E-score; with GST-ATAF1 NAC domain it was 0.117 E-score; in experiment [1] it was 0.408 E-score; in the experiment with GST-NST2(1-184), 0.221 E-score; with GST-SND1(1-203), 0.381 E-score.
For AGGAAACC, the binding signal is 0.0999 E-score in the experiment with GST-NTL6(1-168), 0.13 E-score in experiment [1], 0.482 E-score with GST-NTL8 NAC domain and 0.0696 E-score with GST-SND1(1-203).
AAGTCAAA: the binding signal with GST-ANAC092(1-176) came to 0.0569 E-score; with GST-NTL6(1-168), 0.135 E-score; in the experiment with GST-ANAC019 NAC domain it was 0.084 E-score; in the experiment with GST-ATAF1 NAC domain it was 0.16 E-score; in the experiment with GST-NAP(1-166) it was 0.102 E-score; with GST-NST2(1-184), 0.0885 E-score. For the same sequence, the results for the binding signal with GST-VND3 NAC domain, with GST-VND7 NAC domain and with GST-WRKY1(266-371) were 0.0889 E-score, 0.106 E-score and 0.488 E-score, respectively.
For ATTTCCTC, the binding signal with GST-NTL6(1-168) worked out at 0.148 E-score; with GST-NST2(1-184), 0.115 E-score; in the experiment with GST-NTL8 NAC domain, 0.437 E-score; in the experiment with GST-SND1(1-203), 0.091 E-score.
TGAGGAAA: the binding signal in the experiment with GST-ANAC092(1-176) worked out at 0.0937 E-score; with GST-NTL6(1-168), 0.106 E-score; with GST-NST2(1-184) it was 0.105 E-score; with GST-NTL8 NAC domain it was 0.429 E-score; with GST-SND1(1-203), 0.172 E-score.
On to ACTAGTCA, for which the binding signal worked out at 0.0862 E-score with GST-ANAC092(1-176); 0.0985 E-score in the experiment with GST-ANAC019 NAC domain; 0.134 E-score with GST-ANAC055(1-171); 0.0655 E-score with GST-ATAF1 NAC domain; 0.0648 E-score in experiment [1]; 0.0759 E-score with GST-NAP(1-166). In addition, the binding signal came to 0.128 E-score with GST-NTL8 NAC domain, 0.108 E-score in the experiment with GST-VND3 NAC domain, 0.0656 E-score in the experiment with GST-VND7 NAC domain and 0.435 E-score in the experiment with GST-WRKY1(266-371).
Turning to CTTTTGAC, the binding signal with GST-ANAC092(1-176) amounted to 0.158 E-score; in the experiment with GST-NTL6(1-168), 0.0997 E-score; in the experiment with GST-ANAC055(1-171), 0.114 E-score; with GST-ATAF1 NAC domain, 0.168 E-score; in experiment [1] it was 0.0903 E-score; in the experiment with GST-VND3 NAC domain, 0.12 E-score. For the same sequence, the binding signal worked out at 0.101 E-score in the experiment with GST-VND7 NAC domain and 0.448 E-score in the experiment with GST-WRKY1(266-371).
Turning to GCACGCGA, the binding signal in the experiment with GST-ANAC092(1-176) amounted to 0.287 E-score; in [1] it was 0.429 E-score; with GST-NST2(1-184), 0.191 E-score; in the experiment with GST-SND1(1-203), 0.286 E-score.
Regarding CACGCTAG, the binding signal in the experiment with GST-ANAC092(1-176) was 0.389 E-score; with GST-ANAC019 NAC domain it was 0.115 E-score; in the experiment with GST-ANAC055(1-171) it was 0.101 E-score; in experiment [1] it was 0.426 E-score; with GST-NAP(1-166), 0.0849 E-score; with GST-NST2(1-184) it was 0.156 E-score. For the same sequence, the binding signal in the experiment with GST-SND1(1-203) came to 0.218 E-score.
As for GAGGAAAC, the binding signal with GST-ANAC092(1-176) was found to be 0.0974 E-score; with GST-ATAF1 NAC domain it was 0.0627 E-score; in experiment [1], 0.0772 E-score; in the experiment with GST-NAP(1-166) it was 0.0571 E-score; with GST-NTL8 NAC domain, 0.465 E-score; with GST-SND1(1-203) it was 0.099 E-score.
In the case of GCTAAGCA, the binding signal is 0.411 E-score in the experiment with GST-NTL6(1-168), 0.0614 E-score with GST-NST2(1-184) and 0.155 E-score in the experiment with GST-SND1(1-203).
